Source: PubChem
Only some compounds are listed: those with a hit (about 2.2% of all), similar ones and a draw of the others.
FUS yeast rescue: suppressors of FUS proteinopathy in yeast | AID 1347120 | S. cerevisiae FUS-expressing, growth rescue, OD600, 24 h | Potency, µM (titrated, usually from 76.6 µM), most hits filed as activators | actives 0.24% (n = 390,000);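 note: plate controls were DMSO vehicle for no effect and reference control for full effect; nearly all actives have a fitted effect of over 55% in size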
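S. cerevisiae expressing FUS from galactose induction served as the toxicity model. Growth after 24hr at 30C, read as absorbance at 600 nm, indicates suppression of toxicity; compounds dosed at several concentrations.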
TDP43 rescue: rescues yeast growth from TDP-43 toxicity; AID 652104; actives 1.8% (n = 410,000); Potency, µM (highest dose often 46.1 µM), for the others: at the top dose growth rescue (activation), usual class: activators; TDP-43 expressing yeast growth rescue, BacTiter-Glo, 24 h; note: % of control where 0% means no effect; nearly all actives have a fitted effect of over 50% in size
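Readout is BacTiter-Glo luminescence of cell growth, so inhibitors register as activators. TDP-43-expressing yeast at OD600=0.02 in galactose medium, after raffinose pregrowth to mid-log, were incubated with compound for 24 hr at 30 deg C.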
Mito fusion yeast: inhibitors of mitochondrial division or activators of mitochondrial fusion. S. cerevisiae fusion-defective mutant growth rescue, CellTiterGlo 48 h. Potency, µM (top dose mostly 46.1 µM), for the others: top-dose growth rescue (activation), actives largely listed as activators. actives 0.23% (n = 320,000); note: % of control where 0% means no effect; nearly all actives have a fitted effect of over 45% in size
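Compounds are tested for their ability to restore growth of mitochondrial fusion-defective yeast strains at non-permissive 37C in YPEG medium over 48 hours. Viability is quantified by luciferase luminescence.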
aSyn rescue: inhibitors of alpha-synuclein toxicity in yeast. Yeast expressing alpha-synuclein, growth rescue, BacTiter-Glo, 24 h. Potency, µM (top dose mostly 46.1 µM), for the others: at the highest dose growth rescue (activation), actives largely listed as activators. actives 0.14% (n = 370,000); note: % of control where 0% means no effect; nearly all actives have a fitted effect of over 65% in size
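Screening used galactose-induced yeast with toxic alpha-synuclein levels, exposed to compound for 24 hr at 30 deg C. Cell growth, read with BacTiter-Glo luminescence, gave the measured signal.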
Abeta rescue: A-beta toxicity reversal in yeast. actives 0.063% (n = 410,000). yeast expressing A-beta42, growth rescue, OD600, 48 h; response scale: 0% DMSO, 100% iron-clioquinol control. Potency, µM (titrated, usually from 46.1 µM), most hits filed as activators. AID 1347071; note: nearly all actives have a fitted effect of over 55% in size
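Yeast A-beta toxicity model in growth medium with pinned compounds, 48 h at 30 C; growth read as absorbance at 600 nm. Normalized to FeCl3/clioquinol equimolar mix (positive) and DMSO (negative).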
An asterisk follows results filed as active; i = inactive; ? = inconclusive; nt = no result shown; [ ] = remark or other dose. Calls come from the whole dose curve; as a rule, active = well fitted curve in the direction sought with a large enough effect; inconclusive = small, poorly fitted or top-dose-only effect, or another doubt; inactive = no such curve, though single readings can be large; an effect the other way counts as inactive or inconclusive. Potency is the fitted concentration of half-maximal effect.

SMILES	FUS yeast rescue	TDP43 rescue	Mito fusion yeast	aSyn rescue	Abeta rescue
CCOC(=O)c1ccc(N=C2C(=S)N(c3ccc(C(=O)OCC)cc3)C(=N)N2/N=C/c2ccccc2)cc1	28.2µM*	0.0%	2.9%	0.5%	i
COc1ccc(S(=O)(=O)Nc2ccc3c(c2)sc(=O)n3C)cc1Cl	i	16.1%	nt	nt	i
Cc1nc(-c2ccc(F)cc2)sc1CCNC(=O)Cc1ccc(F)cc1	i	?	nt	nt	i
CC(=O)c1cccc(NC(=O)c2nc(-c3ccccc3)n(-c3cccc(Cl)c3)n2)c1	?	35.5µM*	nt	nt	i
O=C(NC1CCCCN(Cc2ccc(Cl)cc2)C1=O)c1ccc(F)cc1 (stereo not drawn)	i	nt	nt	nt	nt
C=CCC[C@H](Cc1ccc(F)cc1)C(=O)OC[C@@H](C)NC(=O)[C@@H](CC=C)CC(=O)N[C@@H](CO)Cc1ccccc1	i	20.1%	nt	-3.5%	i
O=C(Cc1ccccc1)Nc1cccc(N2C(=O)C=CC2=O)c1	nt	6.31µM*	-2.5%	2.2%	i
COC(=O)[C@@]1(Cc2ccc(F)cc2)[C@H]2c3cc(C(=O)N4CCCC4)n(Cc4ccccc4)c3C[C@H]2CN1C(=O)c1ccccc1	?	0.0%	nt	18.7%	i
COc1ccc(-c2nc3ccccc3n2Cc2ccc(Cl)cc2)cc1	i	22.4µM*	nt	nt	i
C=CCn1c(COc2ccccc2)nnc1SCC(=O)Nc1ccc(Oc2ccccc2)cc1	i	nt	nt	nt	nt
CCCN1C(=O)/C(=C/c2ccc(N3CCCC3)c(C)c2)NC1=S	i	3.16µM*	-7.6%	-16.1%	i
O=C(CCCN1CCC(O)(c2ccc(Br)cc2)CC1)c1ccc(F)cc1	i	-6.9%	25.1%	10.0%	i
CCOC(=O)[C@]12CCCC3=C1N(CCC3)C(=O)[C@@H](CC(=O)NCc1cccc(C(F)(F)F)c1)C2	i	nt	nt	nt	nt
Cc1ccc(C)c(N2CCN(C(=O)C3CCN(S(=O)(=O)c4ccc5[nH]c(=O)oc5c4)CC3)CC2)c1	?	-13.2%	nt	nt	i
CCc1ccc(NC(=O)Cn2c(=O)n(-c3cc(OC)c(OC)c(OC)c3)c(=O)c3ccccc32)cc1	i	-11.4%	nt	nt	i
COc1cccc(NC(=O)COc2cc(O)c3c(c2)OC(C)(C)CC3=O)c1	i	17.8µM*	8.1%	1.2%	i
O=C1CCc2cc(-c3csc(-c4ccc(O)cc4)n3)ccc2N1	nt	nt	nt	3.9%	nt
COc1ccc(N2CCN(C(=O)c3ccc(Nc4nc5ccccc5n5nnnc45)cc3)CC2)cc1	?	8.2%	nt	nt	i
CCn1nc(C)c2c(-c3ccccc3)cc(=O)n(C(C)C(=O)NCCc3ccccc3)c21 (stereo not drawn)	i	?	nt	nt	i
CCCCn1nnnc1NCc1ccc(N2CCCC2)cc1	28.2µM*	-1.4%	-4.6%	-2.7%	i
CCOC(=O)C1=C(C)N(CC(C)C)C(=O)/C1=C\c1ccc(OCC(=O)Nc2ccccc2)cc1	i	17.8µM*	-2.3%	4.9%	i
Cc1ccc(-c2cc(C(=O)N3CCN(S(=O)(=O)c4ccc(Br)cc4)CC3)[nH]n2)cc1C	i	8.1%	nt	nt	i
COc1ccc([C@]23Cc4ccccc4C(O2)C2=C(CC(C)(C)CC2=O)O3)cc1	nt	nt	2.3%[9.22 µM]	nt	nt
CN(C)c1cccc(NC(=O)C2Cc3c(-c4ccccc4Oc4ccccc4)ccnc3O2)c1 (stereo not drawn)	25.1µM*	22.4%	nt	-1.3%	i
C=CCNc1nc(N)c([N+](=O)[O-])c(Nc2ccccc2OC)n1	i	15.8µM*	-39.8%	6.0%	i
SMILES	FUS yeast rescue	TDP43 rescue	Mito fusion yeast	aSyn rescue	Abeta rescue
Cc1ccc(-c2nnc(-c3cccnc3)o2)cc1	i	5.2%	0.6%	-1.4%	i
Cc1ccc(NC(=O)C(=O)NCC(c2cccnc2)N2CCN(c3ccccc3F)CC2)cc1Cl (stereo not drawn)	i	-0.4%	nt	nt	i
CC(C)(C)C(=O)O/N=C1/C(=O)N(c2ccccc2)c2ccccc21	i	?	4.9%	7.08µM*	i
CCNC(=O)c1ccc(CSc2nc3ccccc3s2)cc1	i	14.1µM*	-4.8%	8.1%	i
COc1cccc(OC)c1C(=O)OCC(=O)Nc1ccc(OC(F)(F)F)cc1	i	14.1µM*	12.2%	-3.9%	i
Cc1cc2cc3c(cc2nc1SCC(=O)N1CCCC1)OCCO3	i	17.8µM*	-0.3%	3.4%	i
COc1ccccc1N1CCN(C(=O)c2ccncc2)CC1	i	-9.9%	-0.5%	0.5%	i
CCCNC(=O)c1nnsc1S(=O)(=O)c1ccc(Cl)cc1	i	1.58µM*	-5.0%	-67.6%	i
